According to PubChem BioAssay:
The list shows a part of the results. Calls of active or inactive are those of the source.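 The calls were made as follows, unless noted: active = GFP response above 150% of the DMSO level; inconclusive = fewer than 70 events counted for a yeast strain; inactive = the rest.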

Assays:
[1] = hit retest on RPL19A-GFP reporter strain – cell-based, S. cerevisiae, flow cytometry, cherry picks, mother/daughter gates, confirmation (AID 2270;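 active = GFP response below 50% of the DMSO control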); conditions: 3 h, at 10 µM, stronger effect = lower value, 100 = same GFP as DMSO wells
[2] = yeast TOR pathway reporter LAP4-GFP change – cell-based, cherry picks, flow cytometry, mother/daughter gates, confirmation (AID 2271;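 active = GFP response above 150% of the DMSO control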;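 also: ratio of sample to DMSO plate mean so 100% equals DMSO level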); conditions: S. cerevisiae LAP4-GFP strain, 3 h, at 10 µM, stronger effect = higher value, 100 means same as DMSO control
[3] = TOR pathway reporter MEP2-GFP, retest of hits – S. cerevisiae, flow cytometry GFP, cherry picks, confirmation (AID 2272;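 active = GFP response above 150% of the DMSO control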;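 also: ratio of well signal to plate DMSO mean so 100% equals DMSO level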); conditions: S. cerevisiae MEP2-GFP strain, 3 h, at 10 µM, stronger effect = higher value
[4] = yeast AGP1-GFP fluorescence change, single-dose – cell-based, flow cytometry, S. cerevisiae, cherry picks, confirmation (AID 2273);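 also: median GFP channel fluorescence over the whole cell population gate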; conditions: S. cerevisiae AGP1-GFP strain, 3 h, at 10 µM
[5] = TOR pathway CIT2 reporter hit retest – S. cerevisiae, GFP fusion, cherry picks, mother/daughter gates, confirmation (AID 2274); conditions: S. cerevisiae CIT2-GFP strain, flow cytometry, 3 h, at 10 µM, stronger effect = higher value
[6] = green-channel fluorescence artefact in S. cerevisiae – s288c strain, artefact control for yeast TOR pathway GFP screen, dose response (AID 2757;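 active = fluorescence span over the dose series, or activity score, above about 33, limit read from the data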;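 also: thousands of bead-calibrated equivalent soluble fluorophore molecules from median cell fluorescence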); conditions: 520 nm autofluorescence, flow cytometry, 3 h, at 33 µM, stronger effect = higher value, zero means same as solvent-only cells
[7] = measured here: daughter cell gate
[8] = measured here: mother cell gate
[9] = measured here: daughter cell gate response
[10] = measured here: mother cell gate response

## O=C(Nc1ccccc1)c1nnsc1S(=O)(=O)c1ccc(Cl)cc1
[1]
  GFP response vs DMSO: 73.3% (inactive)
[1]; [7]
  GFP response vs DMSO: 87.8%
[1]; [8]
  GFP response vs DMSO: 61.5%
[2]
  GFP response relative to DMSO: 164% (active)
[2]; [9]
  GFP response relative to DMSO: 92.8%
[2]; [10]
  GFP response relative to DMSO: 206%
[3]
  GFP response vs DMSO: 144% (inactive)
[4]
  GFP response, % of DMSO: 87.7% (inactive)
[5]
  GFP response, % of DMSO: 95.5% (inactive)
[5]; [7]
  GFP response, % of DMSO: 93.6%
[5]; [8]
  GFP response, % of DMSO: 84.3%
[6]
  fluorescence change (kMESF span): 1.31 (inactive)

## Cc1cc(C)nc(S/C=C/C(=O)c2ccccc2)n1
[1]
  GFP response vs DMSO: 100% (inactive)
[1]; [7]
  GFP response vs DMSO: 101%
[1]; [8]
  GFP response vs DMSO: 98%
[2]
  GFP response relative to DMSO: 169% (active)
[2]; [9]
  GFP response relative to DMSO: 151%
[2]; [10]
  GFP response relative to DMSO: 191%
[3]
  GFP response vs DMSO: 121% (inactive)
[4]
  GFP response, % of DMSO: 107% (inactive)
[5]
  GFP response, % of DMSO: 92.2% (inactive)
[5]; [7]
  GFP response, % of DMSO: 98.4%
[5]; [8]
  GFP response, % of DMSO: 83.8%
[6]
  fluorescence change (kMESF span): 1.02 (inactive)

## Nc1ccccc1SC(C[N+](=O)[O-])c1ccccc1 (centres undefined)
[1]
  GFP response vs DMSO: 93.3% (inactive)
[1]; [7]
  GFP response vs DMSO: 96.3%
[1]; [8]
  GFP response vs DMSO: 87.6%
[2]
  GFP response relative to DMSO: 173% (active)
[2]; [9]
  GFP response relative to DMSO: 170%
[2]; [10]
  GFP response relative to DMSO: 169%
[3]
  GFP response vs DMSO: 112% (inactive)
[4]
  GFP response, % of DMSO: 112% (inactive)
[5]
  GFP response, % of DMSO: 92.2% (inactive)
[5]; [7]
  GFP response, % of DMSO: 100%
[5]; [8]
  GFP response, % of DMSO: 81.8%
[6]
  fluorescence change (kMESF span): 0.62 (inactive)

## CCCc1[nH]nc2c1C(c1ccccc1OC)C(C#N)=C(N)O2 (centres undefined)
[1]
  GFP response vs DMSO: 98% (inactive)
[1]; [7]
  GFP response vs DMSO: 94.4%
[1]; [8]
  GFP response vs DMSO: 94.3%
[2]
  GFP response relative to DMSO: 116% (inactive)
[2]; [10]
  GFP response relative to DMSO: 100%
[3]
  GFP response vs DMSO: 120% (inactive)
[4]
  GFP response, % of DMSO: 102% (inactive)
[5]
  GFP response, % of DMSO: 115% (inactive)
[5]; [7]
  GFP response, % of DMSO: 121%
[5]; [8]
  GFP response, % of DMSO: 112%

## Cc1ccc(/C=C/c2ccc(N(C)C)cc2)[n+](C)c1
[1]
  GFP response vs DMSO: 101% (inactive)
[1]; [7]
  GFP response vs DMSO: 94.2%
[1]; [8]
  GFP response vs DMSO: 93.8%
[2]
  GFP response relative to DMSO: 119% (inactive)
[3]
  GFP response vs DMSO: 133% (inactive)
[4]
  GFP response, % of DMSO: 103% (inactive)
[5]
  GFP response, % of DMSO: 121% (inactive)
[5]; [7]
  GFP response, % of DMSO: 121%
[5]; [8]
  GFP response, % of DMSO: 110%

## O=c1[nH]c(-c2ccccn2)nc(C(F)(F)F)c1Br
[1]
  GFP response vs DMSO: 110% (inactive)
[1]; [7]
  GFP response vs DMSO: 102%
[1]; [8]
  GFP response vs DMSO: 101%
[2]
  GFP response relative to DMSO: 247% (active)
[2]; [10]
  GFP response relative to DMSO: 219%
[3]
  GFP response vs DMSO: 118% (inactive)
[4]
  GFP response, % of DMSO: 91.2% (inactive)
[5]
  GFP response, % of DMSO: 112% (inactive)
[5]; [7]
  GFP response, % of DMSO: 106%
[5]; [8]
  GFP response, % of DMSO: 103%

## CCOC(=O)C(C(=O)OCC)C(C(=O)OCC)N1CCOCC1 (centres undefined)
[1]
  GFP response vs DMSO: 74.1% (inactive)
[1]; [8]
  GFP response vs DMSO: 61.4%
[2]
  GFP response relative to DMSO: 182% (active)
[2]; [9]
  GFP response relative to DMSO: 158%
[2]; [10]
  GFP response relative to DMSO: 165%
[3]
  GFP response vs DMSO: 108% (inactive)
[4]
  GFP response, % of DMSO: 90.2% (inactive)
[5]
  GFP response, % of DMSO: 86.1% (inactive)
[5]; [7]
  GFP response, % of DMSO: 105%
[5]; [8]
  GFP response, % of DMSO: 72.5%

## COc1cccc(/C(C)=N/NC(=O)c2ccc(N(C)C)cc2)c1
[1]
  GFP response vs DMSO: 99.7% (inactive)
[1]; [7]
  GFP response vs DMSO: 96.5%
[1]; [8]
  GFP response vs DMSO: 99.7%
[2]
  GFP response relative to DMSO: 93% (inactive)
[3]
  GFP response vs DMSO: 99.5% (inactive)
[4]
  GFP response, % of DMSO: 98.9% (inactive)
[5]
  GFP response, % of DMSO: 102% (inactive)
[5]; [7]
  GFP response, % of DMSO: 102%
[5]; [8]
  GFP response, % of DMSO: 89.8%
